Assay results taken from PubChem BioAssay (NCATS).
Results filed as inconclusive are left out. The list shows a part of the results. Calls of active or inactive are those of the source. Unless noted, the call rests on the fitted dose curve; in most records, active means well fitted curve in the direction sought with a large enough effect; inconclusive means small, poorly fitted or top-dose-only effect, or another doubt; inactive means no such curve, though single readings can be large; an effect the other way counts as inactive or inconclusive.

How the values were obtained:
[1] = target: Tumor susceptibility gene 101 protein (Homo sapiens) (UniProt Q99816); test: qHTS Assay for Iinhibitors of HIV-1 Budding by Blocking the Interaction of PTAP/TSG101: Hit Validation (AID 651600); further: potency means the concentration at half of the fitted maximal effect; nearly all actives have a fitted effect of over 70% in size
Outline: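 Fluorescence polarization binding assay: Tsg101 binding domain (10 uM) mixed with compounds and FITC-labeled PTAP peptide (50 nM) in HEPES pH 7.5, 0.15 M NaCl, 0.01% Tween 20, EDTA, TCEP; 20 min at r.t.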

[2] = target: Rap guanine nucleotide exchange factor 3 (Homo sapiens) (UniProt O95398); test: Confirmatory qHTS for antagonist of cAMP-regulated guanine nucleotide exchange factor 3 (EPAC1) (AID 1645880); conditions: EPAC1 Rap1B-BODIPY-GDP exchange, fluorescence; activity, negative = inhibition: at 115 µM (top of the series); further: nearly all actives have a fitted effect of over 55% in size; further: potency means the concentration at half of the fitted maximal effect;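 on activity, negative = inhibition: plate controls were DMSO only for no effect and full effect of the ATA control for full effect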
Outline: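 Nucleotide exchange uses 100 nM EPAC1, 250 nM RAP1B-BODIPY-GDP and 50 uM GDP, with compounds in a concentration-titration series. After 5 min at room temperature, fluorescence (480 nm ex/540 nm em) is read every 5 min for 30 min. Data are normalized to control ATA and DMSO.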

[3] = target: Rap guanine nucleotide exchange factor 3 (Homo sapiens) (UniProt O95398); test: Confirmatory qHTS for agonist of cAMP-regulated guanine nucleotide exchange factor 3 (EPAC1) (AID 1645881); further: nearly all actives have a fitted effect of over 75% in size; further: potency means the concentration at half of the fitted maximal effect;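 on activation: EPAC1 catalysed release of BODIPY-GDP from Rap1B seen as fluorescence loss; 100% = effect of cAMP agonist control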
[4] = target: Rap guanine nucleotide exchange factor 4 (Homo sapiens) (UniProt Q8WZA2); test: Confirmatory qHTS for agonist of cAMP-regulated guanine nucleotide exchange factor 4 (EPAC2) (AID 1645884);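 further: nucleotide exchange releases bodipy-GDP from Rap1 and this lowers its fluorescence; nearly all actives have a fitted effect of over 65% in size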; further: potency means the concentration at half of the fitted maximal effect
[5] = target: Rap guanine nucleotide exchange factor 4 (Homo sapiens) (UniProt Q8WZA2); test: Confirmatory qHTS for antagonist of cAMP-regulated guanine nucleotide exchange factor 4 (EPAC2) (AID 1645885); further: nearly all actives have a fitted effect of over 25% in size; further: potency means the concentration at half of the fitted maximal effect
[6] = target: Rap guanine nucleotide exchange factor 3 (Homo sapiens) (UniProt O95398); test: Counterscreen qHTS for agonist of cAMP-regulated guanine nucleotide exchange factor 3 (EPAC1) (AID 1645889); further: nearly all actives have a fitted effect of over 40% in size; further: potency means the concentration at half of the fitted maximal effect; on activation: % of control where 0% means no effect
Outline: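 Rap1B–BODIPY-GDP (250 nM) with 50 uM GDP; compounds pin-transferred to 9.74 nM–152 uM final (activator) or from 7.32 nM upwards (inhibitor). Fluorescence Ex/Em 480/540 nm read at 5 and 30 min, then after adding cAMP or buffer, at room temperature.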

[7] = target: Vitamin D3 receptor (Homo sapiens) (UniProt P11473); test: qHTS for Inhibitors of the vitamin D receptor (VDR): Hit Validation in Primary Screen (AID 602199); conditions: VDR-coactivator inhibition assay, qHTS confirmation; further: potency means the concentration at half of the fitted maximal effect
Outline: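 Fluorescence polarization (Ex 620/Em 688 nm) of Alexa 647-SRC2-3 peptide with 800 nM VDR and 5 uM LG19078. Compounds at several concentrations, 2 h at room temperature.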

[8] = qHTS for Inhibitors of the vitamin D receptor (VDR): Hit Validation using a Texas Red Assay (AID 602201); further: on the % scale 0 is the no-effect control and ±100 the full control effect
Outline: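 Fluorescence polarization with 1.5 uM VDR-LBD, LG19078 and 7 nM Texas Red (final). After 2 hours at ambient temperature, read at Ex 595 nm/Em 615 nm.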

[9] = target: Vitamin D3 receptor (Homo sapiens) (UniProt P11473); test: qHTS for Inhibitors of the vitamin D receptor (VDR): Hit Validation using a Beta-Lactamase Assay (AID 602202); further: on the % scale 0 is the no-effect control and ±100 the full control effect
Outline: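 Stably transfected HEK293 cells expressing VDR-GAL4 DNA-binding domain fusion with UAS-driven beta-lactamase reporter, activated by agonist LG190178; compounds incubated 18 h, then FRET beta-lactam substrate 2 h; cleaved substrate read at 447 nm emission.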

[10] = qHTS for Inhibitors of the vitamin D receptor (VDR): Hit Validation using a Cytotoxicity Assay (AID 602204);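 further: plate controls were DMSO for no effect and high-concentration cycloheximide for full effect; nearly all actives have a fitted effect of over 75% in size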
Outline: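 Each well held 20,000 cells, incubated 4 h before compounds went in. An 18 h treatment preceded addition of ATP-sensing luminescent reagent, with reading after 30 min; cycloheximide and DMSO controlled the window.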

[11] = target: Cytochrome P450 3A4 (Homo sapiens) (UniProt P08684); test: qHTS Assay for Inhibitors and Substrates of Cytochrome P450 3A4 (AID 884); further: potency means the concentration at half of the fitted maximal effect; nearly all actives have a fitted effect of over 50% in size
Outline: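 20 nM human CYP3A4 with 25 uM Luciferin-PPXE (at KM) in 200 mM KPO4, preincubated 10 min with compound; NADPH regeneration started a 60 min RT reaction. Luciferin detected by luminescence, normalized to 57 uM ketoconazole as full inhibition.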

[12] = target: Cytochrome P450 3A4 (Homo sapiens) (UniProt P08684); test: qHTS Assay for Activators of Cytochrome P450 3A4 (AID 885); further: nearly all actives have a fitted effect of over 65% in size
Outline: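 Signal was normalized against complete inhibition by 57 uM ketoconazole. The reaction used 20nM CYP3A4 with 25uM Luciferin-PPXE, 10-min compound preincubation and a 60-min NADPH-supported step at RT.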

[13] = Confirmation and Secondary Assay for Modulators of Hemoglobin Beta Chain Splicing at IVS2 654 locus (AID 910);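 further: HeLa cells stably carrying EGFP split by mutant beta-globin IVS2-654 intron; % of control where 0% means no effect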
Outline: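 HeLa cells stably expressing EGFP interrupted by β-globin IVS2-654 intron, seeded overnight in Opti-MEM/2% FCS, then treated 2 days at 37 °C. Restored splicing read as total peak GFP intensity per well by laser scanning cytometry (488 nm excitation, 500–520 nm emission); 500 nM antisense PNA as control.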

[14] = Confirmation and Secondary Assay for Modulators of Hemoglobin Beta Chain Splicing at IVS2 705 locus (AID 930);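 further: HeLa cells stably expressing the EGFP-705 splicing reporter; GFP fluorescence per well restored by corrected splicing of the IVS2-705 intron in EGFP; % of control where 0% means no effect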
Outline: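 HeLa IVS2-705 EGFP reporter cells, 500/well, compound 2 d at 37C; correct splicing yields fluorescent EGFP. Control: 500 nM antisense PNA. Read-out: total peak GFP intensity.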

[15] = target: Cytochrome P450 1A2 (Homo sapiens) (UniProt P05177); test: p450-cyp1a2 (AID 410; calls by dose curve; further: potency means the concentration at half of the fitted maximal effect)
Outline: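 Human CYP1A2 (20nM) demethylated Luciferin-ME at its Km (100uM) in 100mM KPO4. After 10 min compound preincubation, NADPH regeneration ran the reaction 60 min at room temperature. Luciferin was read by luminescence, normalized to 57 uM furafylline.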

[16] = NFAT Signaling Pathway (AID 444; active means well fitted curve in either direction with a large enough effect, not every such curve was filed as active;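 further: carbachol stimulus at about its EC50 of 1 µM final; on the % scale 0 is the no-effect control and ±100 the full control effect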); conditions: Jurkat NFAT-bla M1, carbachol, beta-lactamase ratio, 5 h; at 7.69 µM (top of the series) unless noted
Outline: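 Jurkat cells with NFAT-driven β-lactamase reporter and co-expressed M1 receptor, stimulated with carbachol (final 1 uM, ~EC50), compound titration, 5 h at 37 °C. CCF4 loaded 1 h at RT; 460/530 nm ratio gave %activity and AC50.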

[17] = target: Glucocorticoid receptor (Homo sapiens) (UniProt P04150); test: GR-GFP Redistribution (AID 450;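 active means compounds whose dose series gives a full or clear partial fitted curve of increased nuclear translocation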; further: potency means the concentration at half of the fitted maximal effect); conditions: U2OS GR-GFP nuclear translocation, laser cytometry, 2 h
[18] = target: Glucocorticoid receptor (Homo sapiens) (UniProt P04150); test: GR-EFC Redistribution (AID 451; calls by dose curve; further: potency means the concentration at half of the fitted maximal effect); conditions: CHO-K1 GR-EFC translocation, beta-gal luminescence, 2 h
Outline: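 CHO-K1 cells expressing nuclear EA and GR-ED fragments of b-gal; compounds titrated up to 46 uM final, 2 h at 37 C. GR nuclear translocation read as complemented b-gal luminescence after 1 h RT detection.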

[19] = target: Mitogen-activated protein kinase 10 (Mus musculus) (UniProt Q61831); test: JNK3 AlphaScreen Assay (AID 530; active means well fitted curve in either direction with a large enough effect, not every such curve was filed as active;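 further: kinase came from lysate of stimulated human HepG2 cells; signal reports phosphorylation of biotinylated GST-cJun 1-79 at Ser73 with 10 µM ATP; on the % scale 0 is the no-effect control and ±100 the full control effect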)
Outline: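 qHTS format: compounds tested as titrations against IL-1beta/TNF-alpha-activated HepG2 lysate JNK3 with biotin-GST-cJun substrate and 10 uM ATP at room temperature. Loss of anti-phospho-cJun AlphaScreen signal indicates inhibition.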

[20] = target: 3',5'-cyclic-AMP phosphodiesterase 4B (Homo sapiens) (UniProt Q07343); test: qHTS Assay for Inhibitors of PDE-IV (AID 607; active means well fitted activation curve with a large enough effect in the main read-out, with a control signal flat, not every such curve was filed as active; further: % of control where 0% means no effect)
Outline: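 Cell-based read-out of cAMP via a modified cyclic nucleotide-gated channel and membrane potential dye (535/590 nm) in HEK293 cells expressing PDE4 endogenously. Compounds tested up to 22.9 uM final; 100 uM RO 20-1724 reference.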

[21] = target: Lysosomal acid glucosylceramidase (Homo sapiens) (UniProt P04062); test: Glucocerebrosidase-p2 (AID 348; in the data active means potency below about 10 µM; further: potency means the concentration at half of the fitted maximal effect); conditions: purified GBA, blue fluorogenic substrate, 40 min
Outline: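 Compounds titrated from 0.6 nM upwards against 0.2 nM enzyme in pH 5.9 citric acid/KH2PO4, taurocholate, tween-20; blue fluorogenic substrate 80 uM, 40 min room temperature, stopped and read Ex 365/Em 440 for AC50.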

[22] = qHTS Assay for Identification of Small Molecule Agonists for Hypoxia Response Element Signaling Pathway (AID 914; active means well fitted activation curve with a large enough effect in the signal ratio, with a control signal flat, not every such curve was filed as active; the % refers to the signal ratio; further: potency means the concentration at half of the fitted maximal effect); conditions: ME-180 (cervical carcinoma) HRE-bla reporter, beta-lactamase ratio, CoCl2, 17 h; activation: hits give high values
Outline: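 HRE-bla ME-180 assay for agonist-like enhancement of an EC50 CoCl2 stimulus: 17 h at 37 degrees Celsius, CCF4 for 2.5 h, ratiometric 460/530 nm signal converted to %Activity and fitted to AC50.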

[23] = target: Dual specificity protein kinase CLK4 (Homo sapiens) (UniProt Q9HAZ1); test: qHTS Assay for Inhibitors of CDC-like Kinase 4 (Kinase-Glo Assay) (AID 1770); further: on the % scale 0 is the no-effect control and ±100 the full control effect; nearly all actives have a fitted effect of over 65% in size
Outline: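 25 nM Clk4 with 100 uM RS repeat peptide and 1 uM ATP (final) in Tris pH7.5, 10 mM MgCl2, 4.5 h at room temperature. Remaining ATP measured by Kinase-Glo luciferase luminescence.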

[24] = target: Dual specificity protein kinase CLK4 (Homo sapiens) (UniProt Q9HAZ1); test: qHTS Assay for Inhibitors of CDC-like Kinase 4 (ADP-Glo Assay) (AID 1771); further: on the % scale 0 is the no-effect control and ±100 the full control effect; nearly all actives have a fitted effect of over 70% in size
Outline: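 Clk4 (25 nM) was incubated 1 hr at room temperature with 100 uM RS repeat peptide and 1 uM ATP in buffer with 2 mM MgCl2, 0.5 mM EGTA, 2.5 mM DTT. ADP formed was quantified by ADP-Glo luminescence.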

[25] = target: Dual specificity protein kinase CLK4 (Homo sapiens) (UniProt Q9HAZ1); test: qHTS Assay for Inhibitors of CDC-like Kinase 4 (ADP-FP Assay) (AID 1795);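 further: recombinant human CLK4 phosphorylating RS repeat peptide at 1 µM ATP; on the % scale 0 is the no-effect control and ±100 the full control effect; nearly all actives have a fitted effect of over 60% in size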
Outline: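 Recombinant Clk4 (6.25 nM) phosphorylated 100 uM RS repeat peptide with 1 uM ATP in 25 mM Tris pH 7.5, 10 mM MgCl2, 0.5 mM EGTA, 2.5 mM DTT, 0.01% Triton X-100 for 1 h. ADP was detected by Transcreener ADP2 competitive fluorescence polarization after 30 min at room temperature.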

[26] = target: Ubiquitin carboxyl-terminal hydrolase 1 (Homo sapiens) (UniProt O94782); test: Inhibitors of USP1/UAF1: Pilot qHTS (AID 504865);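 further: rhodamine fluorescence freed from ubiquitin-rhodamine substrate followed over time; top concentration of the series differs between compounds; on the % scale 0 is the no-effect control and ±100 the full control effect; nearly all actives have a fitted effect of over 35% in size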
Outline: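 USP1/UAF1 complex at 1 nM preincubated 15 min at room temperature with compound, then Ub-Rho substrate added at 150 nM final. Fluorescence (480/540 nm) read kinetically in 50 mM HEPES pH 7.8, 0.5 mM EDTA, 1 mM TCEP, 0.1 mg/ml BSA, 0.01% Tween-20.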

Glucocorticoid receptor (Homo sapiens), sequence (P04150 whole entry, looked up, the tested form may be a part): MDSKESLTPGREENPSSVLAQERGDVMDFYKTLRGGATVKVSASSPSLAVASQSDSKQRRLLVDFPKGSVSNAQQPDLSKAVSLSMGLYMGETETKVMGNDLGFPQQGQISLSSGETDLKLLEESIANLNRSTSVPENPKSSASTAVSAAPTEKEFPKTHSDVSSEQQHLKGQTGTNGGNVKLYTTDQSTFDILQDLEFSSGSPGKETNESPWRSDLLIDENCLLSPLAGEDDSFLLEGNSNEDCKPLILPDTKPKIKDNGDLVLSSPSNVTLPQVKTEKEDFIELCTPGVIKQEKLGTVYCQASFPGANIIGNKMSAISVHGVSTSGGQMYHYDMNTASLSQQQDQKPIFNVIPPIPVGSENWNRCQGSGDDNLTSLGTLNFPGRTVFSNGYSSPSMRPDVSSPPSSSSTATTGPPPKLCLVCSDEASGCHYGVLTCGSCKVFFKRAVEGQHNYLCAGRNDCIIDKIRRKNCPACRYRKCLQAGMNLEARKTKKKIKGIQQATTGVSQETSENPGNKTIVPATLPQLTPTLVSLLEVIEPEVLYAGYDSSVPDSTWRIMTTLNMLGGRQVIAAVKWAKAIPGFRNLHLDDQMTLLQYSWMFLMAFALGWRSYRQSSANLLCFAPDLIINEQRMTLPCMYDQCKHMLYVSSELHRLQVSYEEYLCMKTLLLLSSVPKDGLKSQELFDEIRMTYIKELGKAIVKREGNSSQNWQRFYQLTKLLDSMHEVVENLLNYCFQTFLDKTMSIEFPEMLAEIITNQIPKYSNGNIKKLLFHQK
Dual specificity protein kinase CLK4 (Homo sapiens), sequence (Q9HAZ1 whole entry, looked up): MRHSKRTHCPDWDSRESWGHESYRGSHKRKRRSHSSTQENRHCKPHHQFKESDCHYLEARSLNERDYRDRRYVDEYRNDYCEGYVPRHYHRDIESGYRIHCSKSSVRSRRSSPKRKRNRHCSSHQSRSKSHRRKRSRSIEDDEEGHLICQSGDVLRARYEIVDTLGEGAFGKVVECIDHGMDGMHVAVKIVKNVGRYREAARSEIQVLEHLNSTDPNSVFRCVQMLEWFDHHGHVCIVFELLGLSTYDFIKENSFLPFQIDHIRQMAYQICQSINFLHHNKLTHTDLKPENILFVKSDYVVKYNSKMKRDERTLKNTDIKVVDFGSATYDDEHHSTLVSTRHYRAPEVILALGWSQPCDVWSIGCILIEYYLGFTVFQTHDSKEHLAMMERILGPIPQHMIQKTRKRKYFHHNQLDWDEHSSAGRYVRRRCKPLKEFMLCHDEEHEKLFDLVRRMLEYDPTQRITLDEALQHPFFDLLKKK
Cytochrome P450 3A4 (Homo sapiens), sequence (P08684 whole entry, looked up): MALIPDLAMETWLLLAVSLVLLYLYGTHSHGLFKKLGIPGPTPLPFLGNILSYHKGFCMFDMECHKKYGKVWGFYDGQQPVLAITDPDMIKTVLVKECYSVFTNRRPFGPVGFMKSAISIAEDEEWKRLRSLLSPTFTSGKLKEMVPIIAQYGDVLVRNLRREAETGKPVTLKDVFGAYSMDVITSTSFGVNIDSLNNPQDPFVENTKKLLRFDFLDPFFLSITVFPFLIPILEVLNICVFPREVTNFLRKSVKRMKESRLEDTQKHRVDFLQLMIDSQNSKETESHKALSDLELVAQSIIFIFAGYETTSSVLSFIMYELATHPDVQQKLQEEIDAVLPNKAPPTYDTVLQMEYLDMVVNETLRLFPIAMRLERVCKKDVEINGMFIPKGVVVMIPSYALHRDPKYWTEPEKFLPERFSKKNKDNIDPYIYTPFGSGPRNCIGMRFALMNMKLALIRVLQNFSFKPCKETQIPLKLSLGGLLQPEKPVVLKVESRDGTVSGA
Tumor susceptibility gene 101 protein (Homo sapiens), sequence (Q99816 whole entry, looked up, the tested form may be a part): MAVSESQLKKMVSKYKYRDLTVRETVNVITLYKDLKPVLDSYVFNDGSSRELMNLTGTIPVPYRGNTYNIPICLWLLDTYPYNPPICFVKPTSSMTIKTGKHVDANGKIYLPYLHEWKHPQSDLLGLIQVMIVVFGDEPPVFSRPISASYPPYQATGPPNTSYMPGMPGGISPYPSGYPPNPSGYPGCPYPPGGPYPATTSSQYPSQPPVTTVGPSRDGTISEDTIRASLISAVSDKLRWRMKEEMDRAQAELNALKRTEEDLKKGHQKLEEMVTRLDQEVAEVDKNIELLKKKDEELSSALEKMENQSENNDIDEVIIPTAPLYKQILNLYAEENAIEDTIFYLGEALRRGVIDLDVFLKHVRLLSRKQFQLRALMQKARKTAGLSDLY
Rap guanine nucleotide exchange factor 4 (Homo sapiens), sequence (Q8WZA2 whole entry, looked up): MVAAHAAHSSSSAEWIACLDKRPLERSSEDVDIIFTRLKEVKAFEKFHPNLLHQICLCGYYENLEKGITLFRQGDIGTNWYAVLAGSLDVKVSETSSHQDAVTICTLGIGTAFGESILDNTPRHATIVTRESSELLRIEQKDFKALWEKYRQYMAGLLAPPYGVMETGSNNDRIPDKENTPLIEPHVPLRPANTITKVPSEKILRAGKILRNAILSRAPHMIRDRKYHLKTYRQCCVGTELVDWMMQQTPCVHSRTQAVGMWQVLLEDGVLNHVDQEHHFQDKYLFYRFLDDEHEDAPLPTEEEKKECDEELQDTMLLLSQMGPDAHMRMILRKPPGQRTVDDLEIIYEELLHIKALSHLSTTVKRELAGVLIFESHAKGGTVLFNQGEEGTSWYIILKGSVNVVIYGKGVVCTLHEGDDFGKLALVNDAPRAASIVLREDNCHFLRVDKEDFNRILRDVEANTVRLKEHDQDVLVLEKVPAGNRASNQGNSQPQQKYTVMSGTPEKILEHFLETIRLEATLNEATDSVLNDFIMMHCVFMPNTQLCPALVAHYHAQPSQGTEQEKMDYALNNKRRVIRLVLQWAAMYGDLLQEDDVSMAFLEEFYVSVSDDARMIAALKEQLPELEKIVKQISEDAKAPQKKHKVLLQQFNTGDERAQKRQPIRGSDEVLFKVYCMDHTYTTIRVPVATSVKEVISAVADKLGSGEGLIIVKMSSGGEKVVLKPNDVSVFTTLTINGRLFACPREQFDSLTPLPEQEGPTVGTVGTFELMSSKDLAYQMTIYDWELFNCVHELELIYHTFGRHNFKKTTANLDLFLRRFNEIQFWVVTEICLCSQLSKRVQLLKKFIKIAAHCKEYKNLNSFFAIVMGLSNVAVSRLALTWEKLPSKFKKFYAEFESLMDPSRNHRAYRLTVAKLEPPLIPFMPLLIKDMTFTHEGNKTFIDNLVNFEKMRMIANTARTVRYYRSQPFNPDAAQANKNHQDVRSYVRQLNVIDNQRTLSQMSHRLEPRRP
Rap guanine nucleotide exchange factor 3 (Homo sapiens), sequence (O95398 whole entry, looked up): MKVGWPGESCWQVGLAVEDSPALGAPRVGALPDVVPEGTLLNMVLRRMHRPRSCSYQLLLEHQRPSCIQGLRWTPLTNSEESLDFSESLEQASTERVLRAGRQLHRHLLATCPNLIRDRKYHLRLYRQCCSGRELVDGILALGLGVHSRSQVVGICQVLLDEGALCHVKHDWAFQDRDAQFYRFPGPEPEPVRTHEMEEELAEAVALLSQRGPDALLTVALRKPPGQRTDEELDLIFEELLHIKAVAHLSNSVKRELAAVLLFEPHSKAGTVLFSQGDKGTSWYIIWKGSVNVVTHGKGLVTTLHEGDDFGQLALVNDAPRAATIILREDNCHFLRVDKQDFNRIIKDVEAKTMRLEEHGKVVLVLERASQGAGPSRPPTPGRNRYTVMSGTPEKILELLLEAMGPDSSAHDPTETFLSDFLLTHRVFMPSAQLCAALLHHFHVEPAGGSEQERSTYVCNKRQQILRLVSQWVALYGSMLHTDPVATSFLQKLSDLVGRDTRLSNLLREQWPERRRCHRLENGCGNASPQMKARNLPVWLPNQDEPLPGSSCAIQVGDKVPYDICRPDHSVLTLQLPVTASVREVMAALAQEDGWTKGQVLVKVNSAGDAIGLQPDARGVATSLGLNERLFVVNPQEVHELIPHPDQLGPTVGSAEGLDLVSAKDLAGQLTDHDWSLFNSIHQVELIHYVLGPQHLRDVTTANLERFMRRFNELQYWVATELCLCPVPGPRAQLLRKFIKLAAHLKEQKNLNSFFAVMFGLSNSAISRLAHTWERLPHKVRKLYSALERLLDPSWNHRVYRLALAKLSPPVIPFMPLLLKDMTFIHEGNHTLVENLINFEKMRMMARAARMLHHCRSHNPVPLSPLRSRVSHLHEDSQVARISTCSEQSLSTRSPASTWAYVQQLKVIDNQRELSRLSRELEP
Vitamin D3 receptor (Homo sapiens), sequence (P11473 whole entry, looked up, the tested form may be a part): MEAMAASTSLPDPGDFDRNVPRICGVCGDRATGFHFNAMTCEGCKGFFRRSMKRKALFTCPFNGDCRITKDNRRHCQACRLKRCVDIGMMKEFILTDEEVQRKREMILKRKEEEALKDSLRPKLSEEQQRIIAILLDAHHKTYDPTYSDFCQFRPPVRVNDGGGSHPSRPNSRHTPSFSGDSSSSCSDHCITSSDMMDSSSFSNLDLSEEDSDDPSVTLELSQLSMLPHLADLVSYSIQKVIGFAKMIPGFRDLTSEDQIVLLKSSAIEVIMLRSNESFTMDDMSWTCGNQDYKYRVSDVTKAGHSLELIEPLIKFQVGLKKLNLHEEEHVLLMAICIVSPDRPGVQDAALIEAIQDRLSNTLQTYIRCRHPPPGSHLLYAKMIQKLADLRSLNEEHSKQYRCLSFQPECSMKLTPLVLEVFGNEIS
Cytochrome P450 1A2 (Homo sapiens), sequence (P05177 whole entry, looked up): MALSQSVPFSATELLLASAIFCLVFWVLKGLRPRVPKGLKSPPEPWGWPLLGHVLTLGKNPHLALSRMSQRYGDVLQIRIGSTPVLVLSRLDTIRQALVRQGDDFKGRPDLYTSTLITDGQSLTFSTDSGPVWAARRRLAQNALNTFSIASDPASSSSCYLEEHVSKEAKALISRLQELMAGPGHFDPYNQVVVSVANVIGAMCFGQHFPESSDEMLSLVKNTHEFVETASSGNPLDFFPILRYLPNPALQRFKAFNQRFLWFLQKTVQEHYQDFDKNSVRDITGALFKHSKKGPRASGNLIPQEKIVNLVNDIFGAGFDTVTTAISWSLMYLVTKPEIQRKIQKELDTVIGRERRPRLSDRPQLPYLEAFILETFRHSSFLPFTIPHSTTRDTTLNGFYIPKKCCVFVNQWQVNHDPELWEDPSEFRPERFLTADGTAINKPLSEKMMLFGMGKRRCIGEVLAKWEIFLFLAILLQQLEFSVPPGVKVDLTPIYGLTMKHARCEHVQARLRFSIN

CCN1C(=O)c2cccc3c(N)ccc(c23)C1=O
inactive: Potency [2]
active: Potency [1] 2.06 µM | Potency [3] 100 µM | Potency [4] 100 µM | Potency [5] 75.7 µM | Potency [6] 35.5 µM

O=C(O)c1ccc2c(c1)C(=O)N(c1ccc(/C=C/C(=O)c3ccccc3)cc1)C2=O
active: Potency [7] 10.6 µM | Potency [2] 39.8 µM
inactive: Potency [8] | Potency [9] | Potency [10] | Potency [3] | activation [4] 5.43% [at 17.1 µM, percent relative to cAMP agonist control] | Potency [5] | activation [6] 8.33% [at 30.8 µM]

COC(=O)[C@@]1(C)CCC[C@@]2(C)c3ccc(O)c(C(C)C)c3CCC21 (stereo partly specified)
inactive: outcome [12] | Potency [13] | Potency [14] | Potency [2] | Potency [3] | Potency [4] | Potency [5]
active: Potency [11] 31.6 µM

Nc1ccc(-c2c3ccc(=O)cc-3oc3cc(O)ccc23)cc1C(=O)O
active: Potency [1] 23.1 µM | Potency [3] 50.1 µM | Potency [4] 100 µM
inactive: Potency [2] | Potency [5]

O=C(COC(=O)COc1ccc(Cl)cc1Cl)NC1CCCC1
inactive: Potency [2] | Potency [3] | activation [4] 9.18% [at 17.1 µM, percent relative to cAMP agonist control] | Potency [5] | activation [6] -1.05% [at 30.8 µM]

Oc1ccc2ccc3cccc[n+]3c2c1
active: Potency [1] 4.11 µM | Potency [3] 112 µM | Potency [4] 100 µM | Potency [6] 39.8 µM
inactive: Potency [2] | Potency [5]

COc1ccc(Oc2ncc3nc(CCc4ccccc4)c(=O)n(CCC#N)c3n2)cc1
inactive: activity change, negative = inhibition [16] 3.1% | Potency [17] > 9.22 µM | Potency [18] > 46 µM | Potency [19] | Potency [20] | outcome [12] | Potency [2] | Potency [3] | Potency [4] | Potency [5]
active: Potency [15] 6.31 µM | Potency [11] 1.58 µM

CN1CCN(c2ncc3nc(-c4cccs4)c(=O)n(CCc4ccccc4)c3n2)CC1
active: Potency [15] 2.51 µM | Potency [22] 3.16 µM
inactive: Potency [21] > 11.4 µM | Potency [17] > 9.22 µM | Potency [18] > 46 µM | Potency [20] | outcome [12] | Potency [23] | Potency [24] | Potency [25] | Potency [26] | Potency [2] | Potency [3] | Potency [4] | Potency [5]
